Source: the supplement of paper PMC9254222
The full ranking holds about 1,100 compounds; the median of “Wnt reporter firefly/Renilla luciferase ratio relative to plate median” is about 1.1, and the highest 2% start at about 1.6. The sample as a whole holds a higher share of the highest values than the screen did.

Tested on: HEK293T (UBE3A T485A transfected, BAR Wnt reporter)
Experiment: Wnt reporter firefly/Renilla luciferase ratio relative to plate median (fold (linear ratio)); higher = more Wnt/beta-catenin reporter activation
Settings: 24 h
How it was run: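 HEK293T cells were grown in DMEM with 10% FBS at 37°C and 5% CO2, at 4500 cells/well in white 384-well plates. They were transfected with a BAR firefly luciferase Wnt reporter, TK-Renilla and an expression plasmid using Fugene 6. Four hours later, robots dosed the chemicals at 0.01–100 uM for 24 h, followed by Dual-Glo luciferase readout. Wnt activity (firefly/Renilla ratio) and cell health (raw Renilla) were median-centred per plate, averaged over four biological replicates.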

Structure (SMILES) | Wnt reporter firefly/Renilla luciferase ratio (concentration: 0.1 uM) | Wnt reporter firefly/Renilla luciferase ratio (concentration: 1 uM) | Wnt reporter firefly/Renilla luciferase ratio (concentration: 10 uM) | Wnt reporter firefly/Renilla luciferase ratio (concentration: 100 uM) | Wnt reporter firefly/Renilla luciferase ratio (concentration: 0.01 uM)
CCCCCOC(C)=O [Pentyl acetate] | 1.22 | 0.968 | 1.4 | 1.61 | –
OC(Cn1cncn1)(Cn1cncn1)c1ccc(F)cc1F [Fluconazole] | 1.15 | 0.884 | 1.33 | 1.25 | –
c1ccc2cc3ccccc3cc2c1 [Anthracene] | 0.982 | 0.92 | 0.951 | 2.12 | –
C=C(C)C(N)=O [Methacrylamide] | 1.22 | 1.04 | 1.05 | 1.25 | –
CC(=O)OC1CC(C)OC(C)O1 (stereo unspecified) [Dimethoxane] | 1.1 | 0.976 | 0.952 | 0.736 | –
Cc1ccc(N(C)C)cc1 [N,N,4-Trimethylaniline] | 1.08 | 1.2 | 1.06 | 0.933 | –
CC[C@H](NC(=O)c1cc(F)ccc1[N-]S(=O)(=O)c1cccc2cccnc12)c1ccccc1.[Na+] | 1.22 | 1.08 | 1.18 | 0.234 | –
CC1(C)C(=O)NC(=O)N1CO [1-(Hydroxymethyl)-5,5-dimethylhydantoin] | 1.14 | 0.992 | 1.12 | 1.59 | –
Oc1ccc(C(c2ccc(O)cc2)C(Cl)(Cl)Cl)cc1 [2,2-Bis(4-hydroxyphenyl)-1,1,1-trichloroethane] | 1.3 | 0.957 | 0.541 | – | 1.02
C=CCc1ccc(O)c(OC)c1 [Eugenol] | 1.02 | 1.13 | 1.19 | 1.55 | –
O=C([N-]S(=O)(=O)/C=C/c1ccccc1)c1ccc(F)cc1Cl.[Na+] | 1.15 | 1.07 | 0.657 | 0.3 | –
CCC(C)c1ccccc1O (stereo unspecified) [2-(Butan-2-yl)phenol] | 1.19 | 0.977 | 0.947 | 1.14 | –
CC(=O)OC1C(=O)C2(C)C(O)CC3OCC3(OC(C)=O)C2C(OC(=O)c2ccccc2)C2(O)CC(OC(=O)C(O)C(NC(=O)c3ccccc3)c3ccccc3)C(C)=C1C2(C)C (stereo unspecified) [Taxol] | 0.822 | 0.575 | 0.409 | 1.98 | 1.29
N#C[C@@H]1CC(F)(F)CN1C(=O)CNC1CC2CCC(C1)N2c1ncccn1 (stereo partly specified) | 0.985 | 0.923 | 0.937 | 0.82 | –
O=C(OCCOCCOC(=O)c1ccccc1)c1ccccc1 [Diethylene glycol dibenzoate] | 1.08 | 1.16 | 1.34 | 1.44 | –
CCCCCCCCOc1ccc(C(=O)c2ccccc2)c(O)c1 [Octabenzone] | 1.12 | 1.08 | 0.916 | 1.2 | –
CC(C)=CCC/C(C)=C\CO [(2Z)-3,7-Dimethylocta-2,6-dien-1-ol] | 1.17 | 0.941 | 1.5 | 1.03 | –
Sc1nc2ccccc2s1 [2-Mercaptobenzothiazole] | 1.39 | 1.62 | 1.3 | 1.69 | –
CC(C)CC(C=O)NC(=O)C(CC(C)C)NC(=O)C(CC(C)C)NC(=O)OCc1ccccc1 (stereo unspecified) | 0.85 | 2.61 | – | – | 0.993

Structure (SMILES) | Wnt reporter firefly/Renilla luciferase ratio (concentration: 0.1 uM) | Wnt reporter firefly/Renilla luciferase ratio (concentration: 1 uM) | Wnt reporter firefly/Renilla luciferase ratio (concentration: 10 uM) | Wnt reporter firefly/Renilla luciferase ratio (concentration: 100 uM) | Wnt reporter firefly/Renilla luciferase ratio (concentration: 0.01 uM)
CN1CCC(c2c(O)cc(O)c3c(=O)cc(-c4ccccc4Cl)oc23)C(O)C1 (stereo unspecified) [Flavopiridol] | 2 | – | – | – | 1.17
CCO[Si](CCCNC(N)=O)(OCC)OCC [1-[3-(Triethoxysilyl)propyl]urea] | 1.11 | 0.853 | 1.36 | 1.66 | –
O=C(c1ccc(O)cc1O)c1ccc(O)cc1O [2,2',4,4'-Tetrahydroxybenzophenone] | 1.29 | 1.33 | 1.49 | 0.463 | –
Cc1ccccc1Cl [2-Chlorotoluene] | 0.964 | 0.931 | 1.37 | 1.44 | –
CCCCCCC(C=O)=Cc1ccccc1 [2-Benzylideneoctanal] | 0.942 | 0.906 | 0.822 | 0.757 | –
CCCCCCCC[Si](OCC)(OCC)OCC [Triethoxyoctylsilane] | 1.15 | 0.902 | 1.05 | 1.38 | –
CC(C)(C)c1ccccc1 [tert-Butylbenzene] | 1.01 | 0.913 | 0.895 | 1.16 | –
CCCCC(CC)COC(=O)CC(C(=O)OCC(CC)CCCC)S(=O)(=O)[O-].[Na+] (stereo unspecified) [Docusate sodium] | 0.824 | 1.14 | 0.946 | 0.789 | –
O=C(N[C@@H](c1ccccc1)[C@@H]1CCCCN1)c1cccc(C(F)(F)F)c1Cl | 0.912 | 1.24 | 0.921 | – | –
CC(C)C(=O)OCC(C)(C)C(OC(=O)C(C)C)C(C)C (stereo unspecified) [2,2,4-Trimethyl-1,3-pentanediol diisobutyrate] | 0.92 | 0.885 | 1.15 | 1.64 | –
CC/C(=C(\c1ccccc1)c1ccc(OCCN(C)C)cc1)c1ccccc1.O=C(O)CC(O)(CC(=O)O)C(=O)O [Tamoxifen citrate] | 0.922 | 0.964 | 0.891 | 1.01 | –
CNC(=O)[C@H]1O[C@@H](n2cnc3c(NCc4cc(Cl)ccc4OCc4cc(C)no4)ncnc32)[C@H](O)[C@@H]1N | 0.941 | 1.17 | 1.13 | 1.06 | –
Cl.Nc1ccn([C@@H]2O[C@H](CO)[C@@H](O)[C@@H]2O)c(=O)n1 [Cytarabine hydrochloride] | 1.1 | 0.941 | 0.171 | 0.125 | –
CCCCC(CC)COC(=O)CCCCC(=O)OCc1ccccc1 (stereo unspecified) [Benzyloctyl adipate] | 0.909 | 1.03 | 1.13 | 1.12 | –
CCCCOC(=O)CCCCC(=O)OCCCC [Dibutyl hexanedioate] | 0.981 | 0.969 | 1 | 1.08 | –
c1ccc2ccccc2c1 [Naphthalene] | 1.17 | 1.18 | 1.32 | 1.48 | –
C#C[C@]1(O)CC[C@H]2[C@@H]3CCC4=CC(=O)CC[C@@H]4[C@H]3CC[C@@]21CC [Norgestrel] | 0.82 | 1.09 | 1.07 | 1.36 | –
CC(C)(C)c1cc(O)c(C(C)(C)C)cc1O [2,5-Di-tert-butylbenzene-1,4-diol] | 1.14 | 0.988 | 1.13 | – | –
CCCCCCCCCCCC[N+](C)(C)C.[Cl-] [Dodecyltrimethylammonium chloride] | 1.41 | 1.1 | 0.377 | – | –

Structure (SMILES) | Wnt reporter firefly/Renilla luciferase ratio (concentration: 0.1 uM) | Wnt reporter firefly/Renilla luciferase ratio (concentration: 1 uM) | Wnt reporter firefly/Renilla luciferase ratio (concentration: 10 uM) | Wnt reporter firefly/Renilla luciferase ratio (concentration: 100 uM) | Wnt reporter firefly/Renilla luciferase ratio (concentration: 0.01 uM)
CC(=O)c1ccc2c(c1)[C@H](NC(=O)c1ccc(F)cc1)[C@@H](O)C(C)(C)O2 [Carabersat] | 1.27 | 1.07 | 1.04 | 1.43 | –
Cc1cccc(C)c1O [2,6-Dimethylphenol] | 1.32 | 0.992 | 1.45 | 1.16 | –
O=C(OC[C@H]1O[C@@H](OC(=O)c2cc(O)c(O)c(OC(=O)c3cc(O)c(O)c(O)c3)c2)[C@H](OC(=O)c2cc(O)c(O)c(OC(=O)c3cc(O)c(O)c(O)c3)c2)[C@@H](OC(=O)c2cc(O)c(O)c(OC(=O)c3cc(O)c(O)c(O)c3)c2)[C@@H]1OC(=O)c1cc(O)c(O)c(OC(=O)c2cc(O)c(O)c(O)c2)c1)c1cc(O)c(O)c(OC(=O)c2cc(O)c(O)c(O)c2)c1 [Tannic acid] | 0.923 | 1.19 | 1.38 | – | –
c1ccc2cc3c(ccc4ccccc43)cc2c1 [Benz(a)anthracene] | 1 | 0.949 | 1.29 | 0.737 | –
Cc1cc(F)ccc1-c1cc(N2CC[C@@H](O)[C@H]2CO)ncc1N(C)C(=O)C(C)(C)c1cc(C(F)(F)F)cc(C(F)(F)F)c1 | 1.27 | 1.05 | 1.16 | 0.311 | –
COc1c(N2CC3CCCNC3C2)c(F)cc2c(=O)c(C(=O)O)cn(C3CC3)c12 (stereo unspecified) [Moxifloxacin] | 1.02 | 1.07 | 0.95 | 0.752 | 0.907
CCCCCCC(=O)OCC [Ethyl heptanoate] | 1.14 | 1.05 | 1.47 | 1.14 | –
COc1ccc(CC(N)C(=O)NC2C(CO)OC(n3cnc4c(N(C)C)ncnc43)C2O)cc1 (stereo unspecified) [Puromycin] | 0.78 | 0.249 | – | – | 0.865
CC(=O)[C@@]1(O)CC[C@H]2[C@@H]3CCC4=CC(=O)CC[C@]4(C)[C@H]3CC[C@@]21C [17alpha-Hydroxyprogesterone] | 1.06 | 1.02 | 1.03 | 0.475 | –
Cc1cc2c(cc1C(F)(F)F)N(C(=O)Nc1ccc(Oc3cccnc3C)nc1)CC2.Cl | 1.03 | 1.4 | 0.768 | 0.554 | –
CC[C@@H]1C[C@H](N(Cc2cc(C(F)(F)F)cc(C(F)(F)F)c2)C(C)=O)c2cc(C(F)(F)F)ccc2N1C(=O)OC(C)C | 0.973 | 1.26 | 1.2 | 1.01 | –
O=C(NS(=O)(=O)/C=C/c1cccs1)c1ccc(F)cc1Br | 1.13 | 1.12 | 0.456 | 0.251 | –
CCCCCCC(=O)O [Heptanoic acid] | 1.02 | 1.15 | 1.07 | 0.917 | –
Nc1ccc2c(c1)C(=O)c1ccccc1C2=O [2-Aminoanthraquinone] | 1.06 | 1.2 | 1.28 | 1.58 | –
OCC(CO)(CO)CO [Pentaerythritol] | 1.18 | 1.51 | 1.13 | 1.27 | –
COc1ccc2sc(C(=O)Nc3nnn[n-]3)c(OC(C)C)c2c1.[Na+] | 1.08 | 1.08 | 1.35 | – | –
CCCCC(CC)COC(=O)CCCCCCCC(=O)OCC(CC)CCCC (stereo unspecified) [Bis(2-ethylhexyl) nonanedioate] | 1.04 | 0.979 | 1.33 | 1.24 | –
O=C(O)[C@H](O)[C@@H](O)C(=O)O [L-Tartaric acid] | 1.14 | 1.29 | 0.958 | 1.46 | –
CCCCCCCCCCCCc1ccccc1S(=O)(=O)O [Dodecylbenzenesulfonic acid] | 1.14 | 1.13 | 1.2 | 1.04 | –
